Test results: PubChem BioAssay (EPA / NIEHS)
Active and inactive are the calls of the source. How the source made its calls: active means hit-call score of the fitted dose curve at least 0.9, where 1 is the maximum; inactive means score below 0.9.

Test: ATG_AP_1_CIS: Attagene CIS-FACTORIAL HepG2 Assay for human Activator Protein 1 (AP-1) (AID 2282931)
Conditions: HepG2 Attagene cis-factorial AP-1 reporter mRNA; actives raise or lower the signal
Description: ATG_CIS is a cell-based, multiplexed-readout assay that uses HepG2, a human liver cell line, with measurements taken at 24 hours after chemical dosing in a 24-well plate.ATG_AP_1_CIS is one of 52 assay component(s) measured or calculated from the ATG_CIS assay. It is designed to make measurements of mRNA induction, a form of inducible reporter, as detected with fluorescence intensity signals by Reverse transcription polymerase chain reaction (RT-PCR) and Capillary electrophoresis technology.Data from the assay component ATG_AP_1_CIS was analyzed into 1 assay endpoint. This assay endpoint, ATG_AP_1_CIS, was analyzed with bidirectional fitting relative to DMSO as the negative control and baseline of activity. Using a type of inducible reporter, measures of mRNA for gain or loss-of-signal activity can be used to understand the reporter gene at the transcription factor-level as they relate to the gene FOS and JUN. Furthermore, this assay endpoint can be referred to as a primary readout, because this assay has produced multiple assay endpoints where this one serves a reporter gene function. To generalize the intended target to other relatable targets, this assay endpoint is annotated to the dna binding intended target family, where the subfamily is basic leucine zipper.
Human liver HepG2 cells are transiently transfected with multiple reporter transcription units (MRTUs) in 6-well plates using FuGene 6 reagent (Roche; 3 ml FuGene/1 mg DNA). The MRTU constructs are regulated by a cis-regulating element (promoter). […] A major difference between the CIS and TRANS system is that in CIS activities of endogenous TFs are measured, whereas the TRANS assay evaluates changes in activities of exogenous, chimeric NR-Gal4 proteins. […] At the end of 24 hour incubation, total RNA was isolated using TriZol reagent (Invitrogen). The isolated RNA is then reverse-transcribed using oligo(dT) primer and Mo-MLV reverse transcriptase (Invitrogen) with DNAse I (Ambion) treatment for 30 min. The one-tenth of the produced cDNA was amplified by PCR using Taq DNA polymerase (Invitrogen) and two reporter sequence-specific primers. The PCR products were fluorescently labeled by primer extension with 6-arboxyfluorescein (6-FAM) 5'-labeled reporter sequence-specific primer (2 min at 95 C, 20 s at 68 C and 10 min at 72 C) and these products were digested with 5U of HpaI (New England Biolabs) for 2h at 37 C. The fragments were purified using Qiaquick PCR columns (Qiagen), analyzed on an ABI 3130xL genetic analyzer (Applied Biosystems) with peak positions identified by using a set of X-rhodamine (ROX)-labeled MapMarker1000 molecular weight standards (BioVentures). The raw capillary electrophoresis data was processed using Attagraph software (Attagene).

SMILES	outcome	AC50
N#Cc1ccccc1O	inactive	
CCN=C1C=CC(=C(c2ccc(N(CC)CC)cc2)c2ccc(N(CC)CC)cc2)c2ccccc21		0.191 µM (active)
O=C(c1ccccc1)c1ccc(O)cc1O	inactive	
NC(O)(C(F)(F)F)C(F)(F)F	inactive	
CN(C)C(C)(C)CO	inactive	
Cc1cc(C)c(O)c(C(C)(C)C)c1	inactive	
CCCC(=O)OCC(COC(=O)CCC)OC(=O)CCC	inactive	
CC(C)OC(=O)COc1ccc(Cl)cc1Cl	inactive	
C[Si](C)O[Si](C)C	inactive	
CC1=CC2C3C=CC(C3)C2C1C (stereo not given)	inactive	
COC(F)(C(F)F)C(F)(F)F (stereo not given)	inactive	
CCCCCCCCCCCCCC[P+](CCCC)(CCCC)CCCC	inactive	
CCOC(=O)CC(=O)C(F)(F)C(F)(F)F	inactive	
COCCOCCC[Si](C)(O[Si](C)(C)C)O[Si](C)(C)C		1.53 µM (active)
CO[Si](C)(CCC(F)(F)C(F)(F)C(F)(F)C(F)(F)C(F)(F)C(F)(F)F)OC	inactive	
Cc1cc(=O)[nH]c(C(C)C)n1	inactive	
OCCCCC(F)(F)C(F)(F)C(F)(F)C(F)(F)F	inactive	
O=C(c1ccccc1)c1ccc(Cl)cc1	inactive	
CCC/C=C/CO	inactive	
O=S(=O)(O)CCC(F)(F)C(F)(F)C(F)(F)C(F)(F)C(F)(F)C(F)(F)C(F)(F)C(F)(F)F	inactive	

SMILES	outcome	AC50
FC(F)(F)C(F)(F)C(F)(F)C(F)(F)C(F)(F)C(F)(F)C(F)(F)CCI	inactive	
CC(C)(C)c1cc(CCC(=O)NCCCCCCNC(=O)CCc2cc(C(C)(C)C)c(O)c(C(C)(C)C)c2)cc(C(C)(C)C)c1O	inactive	
FC(F)(F)C(F)(F)C(F)(F)CC1CO1 (stereo not given)	inactive	
CC(C)C(=O)OCc1ccccc1	inactive	
NC(=O)C(F)(F)C(F)(F)C(F)(F)F	inactive	
N#CCCOCCC#N	inactive	
CCN(CCO)S(=O)(=O)C(F)(F)C(F)(F)C(F)(F)C(F)(F)C(F)(F)C(F)(F)C(F)(F)C(F)(F)F	inactive	
CC(C)=CCCC(C)O (stereo not given)	inactive	
CC(C)(C)c1cc(CCC(=O)OCC(COC(=O)CCc2cc(C(C)(C)C)c(O)c(C(C)(C)C)c2)(COC(=O)CCc2cc(C(C)(C)C)c(O)c(C(C)(C)C)c2)COC(=O)CCc2cc(C(C)(C)C)c(O)c(C(C)(C)C)c2)cc(C(C)(C)C)c1O	inactive	
CC(C)(C)c1cc(Cc2cc(C(C)(C)C)c(O)c(C(C)(C)C)c2)cc(C(C)(C)C)c1O	inactive	
NC(=O)C(F)(F)C(F)(F)C(F)(F)C(F)(F)C(F)(F)C(F)(F)C(F)(F)F	inactive	
NS(=O)(=O)C(F)(F)C(F)(F)C(F)(F)C(F)(F)C(F)(F)C(F)(F)F	inactive	
O=C(O)CCC(F)(F)C(F)(F)C(F)(F)F	inactive	
CCCCCCCCCCCCC[N+](C)(C)Cc1ccccc1	inactive	
CCCCOC(=O)[C@H](C)O	inactive	
NC(=O)C(F)(F)C(F)(F)C(F)(F)C(F)F	inactive	
C=C(C)C(=O)OCC(F)(F)C(F)(F)C(F)(F)C(F)F	inactive	
CCN(CC)c1ccc(N=Nc2ccccc2)cc1		72.7 µM (active)
Cc1cc(O)c(C(C)(C)C)cc1C(C)(C)C		11.1 µM (active)
C=CC(=O)OCC(F)(F)C(F)(F)C(F)(F)C(F)(F)C(F)(F)C(F)(F)C(F)(F)C(F)F	inactive	
